Experimental data taken from a collection of fitness landscapes (doi:10.1126/science.1257360).
Whole data set: some 140,000 sequences, median “enrichment ratio after two sorts for PhoP signalling” near 0, cut for the highest 2% near 11. The sample as a whole holds a higher share of the highest values than the screen did.

B1: PhoQ; a variant is named by its letters at X, in order, P23837 (parent)
chain: MKKLLRLFFPLSLRVRFLLATAAVVLVLSLAYGMVALIGYSVSFDKTTFRLLRGESNLFYTLAKWENNKLHVELPENIDKQSPTMTLIYDENGQLLWAQRDVPWLMKMIQPDWLKSNGFHEIEADVNDTSLLLSGDHSIQQQLQEVREDDDDAEMTHSVAVNVYPATSRMPKLTIVVVDTIPVELKSSYMVWSWFIYVLSANLLLVIPLLWVAAWWSLRPIEALAKEVRELEEHNRELLNPATTRELTSLVRNLNRLLKSERERYDKYRTTLTDLTHSLKTPLXXLQXXLRSLRSEKMSVSDAEPVMLEQISRISQQIGYYLHRASMRGGTLLSRELHPVAPLLDNLTSALNKVYQRKGVNISLDISPEISFVGEQNDFVEVMGNVLDNACKYCLEFVEISARQTDEHLYIVVEDDGPGIPLSKREVIFDRGQRVDTLRPGQGVGLAVAREITEQYEGKIVAGESMLGGARMEVIFGRQHSAPKDE

Variants of: B1
Test: enrichment ratio after two sorts for PhoP signalling (ratio (wild type AVST 3.29)); higher = more functional
Settings: with PhoP (E. coli)

| Variant | enrichment ratio |
| --- | --- |
| NNDT | ≤ 0.25 |
| FCNF | ≤ 0.25 |
| MPFQ | ≤ 0.25 |
| RPVE | ≤ 0.25 |
| VATR | ≤ 0.25 |
| FKHE | ≤ 0.25 |
| YRPV | ≤ 0.25 |
| VMPF | ≤ 0.25 |
| AQGT | 3.18 |
| AKAL | 11.1 |
| VRAL | ≤ 0.25 |
| MVAL | 11.3 |
| TSAL | 13 |
| GVAL | 1.02 |
| ASAL | 11.7 |
| NVAL | ≤ 0.25 |
| AQAL | 18.4 |
| KSAL | ≤ 0.25 |
| AHAL | ≤ 0.25 |
| FSAL | 0.667 |
| GNDN | 0.537 |

| Variant | enrichment ratio |
| --- | --- |
| LWNG | ≤ 0.25 |
| QKPR | ≤ 0.25 |
| NSMN | ≤ 0.25 |
| RATG | ≤ 0.25 |
| TMAL | 14 |
| MCAL | 13.5 |
| MMAL | 13.5 |
| FCAL | ≤ 0.25 |
| MKAL | 4.45 |
| MFAL | ≤ 0.25 |
| DMAL | ≤ 0.25 |
| KCAL | ≤ 0.25 |
| KMAL | ≤ 0.25 |
| AMAL | 11.3 |
| VLAL | 0.925 |
| NMAL | ≤ 0.25 |
| HHKF | ≤ 0.25 |
| ICEL | ≤ 0.25 |
| LEWF | ≤ 0.25 |
| GLPR | ≤ 0.25 |
| NESC | ≤ 0.25 |

| Variant | enrichment ratio |
| --- | --- |
| HPEC | ≤ 0.25 |
| NEHC | ≤ 0.25 |
| TEHC | 22.1 |
| TESC | 13.3 |
| QESC | 5.96 |
| TEYC | 12.6 |
| KSYC | ≤ 0.25 |
| LWEC | ≤ 0.25 |
| YTYC | ≤ 0.25 |
| TEEC | 12.4 |
| YYHC | ≤ 0.25 |
| YRVI | ≤ 0.25 |
| ETQT | ≤ 0.25 |
| GDCV | 1.12 |
| HWFI | ≤ 0.25 |
| VAGY | 1.53 |
| NQGE | ≤ 0.25 |
| YYNI | ≤ 0.25 |
| MCMI | 4.33 |
| IAKS | ≤ 0.25 |
| NMWR | ≤ 0.25 |

| Variant | enrichment ratio |
| --- | --- |
| KAQY | ≤ 0.25 |
| TEPC | ≤ 0.25 |
| TENK | 5.62 |
| TETC | 24.3 |
| PWAR | ≤ 0.25 |
| SIWI | ≤ 0.25 |
| KYMI | ≤ 0.25 |
| LWMI | ≤ 0.25 |
| SIMI | 17.4 |
| SRGE | ≤ 0.25 |
| SIGE | 16.9 |
| QEMI | 65.2 |
| SWMI | ≤ 0.25 |
| SPMI | ≤ 0.25 |
| KYGE | ≤ 0.25 |
| QDFA | ≤ 0.25 |
| STMI | 14.9 |
| WVYV | ≤ 0.25 |
| RSYE | ≤ 0.25 |
| DIVY | ≤ 0.25 |
| VANA | ≤ 0.25 |
